27 molecules from PubChem BioAssay (NCATS) can be followed below.

The nature of test [1]: qHTS for Inhibitors of Cell Surface uPA Generation: Validation Assay (AID 493164).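 Further: RAW 264.7 macrophage cells exposed to compound for 18 h.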 Summed up:
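ATP-Lite luminescence read-out: ATP remains high when uPA activity-dependent LF translocation into the cytoplasm is blocked. RAW 264.7 cells, 18 h compound exposure at 37 C; 7-point titration, 2.45 nM to 38.3 uM final.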
(In qHTS, concentration-response curves come from the screen itself.)

Test [2] deals with Galactokinase (Homo sapiens) (UniProt P51570). The experiment in a line: qHTS Validation Assay for Inhibitors of Human Galactokinase (GALK) (AID 493189). Summed up:
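5 nM GALK / 100 uM galactose / 35 uM ATP, 20 mM HEPES pH8.0, 5 mM MgCl2, 60 mM NaCl, 1 mM DTT, 0.01% BSA (final). RT 1 h; Kinase-Glo Plus luminescence.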

A short description of test [3]: Validation screen for small molecules that induce DNA re-replication in SW480 colon adenocarcinoma cells (AID 504364). In short, it runs like this:
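Image-based qHTS: compounds were incubated with SW480 cells for 48 hr, nuclei stained with Hoechst, and per-nucleus fluorescence intensity scanned to flag cells with excess DNA content.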

In test [4] the target is Peptidyl-prolyl cis-trans isomerase NIMA-interacting 1 (Homo sapiens) (UniProt Q13526). The experiment in a line: qHTS Validation Assay to Find Inhibitors of Pin1 (AID 504536; active means well fitted inhibition curve with a large enough effect in the polarisation, with a control signal flat, not every such curve was filed as active; the % refers to the polarisation). Summed up:
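Fluorescence polarization competition: compounds (titration) displace HiFluor-488-labeled Pin1-1b peptide from Pin1 (0.3 uM final) in pH 7.5 HEPES buffer with DTT, 10 min at room temperature; %Activity normalized to no-enzyme wells, curves fitted.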

Test [5] addresses Phosphoglycerate kinase, glycosomal (Trypanosoma brucei brucei) (UniProt P07378). The experiment in a line: qHTS Validation Assay to Find Inhibitors of Phosphoglycerate Kinase (AID 504547). In short, it runs like this: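 In TEA buffer (100mM, pH 7.6) containing 5mM MgCl2 and 0.01% Tween-20, the GAPDH-coupled PGK reaction proceeded for 60 minutes at room temperature before a single luminescence reading using Kinase-Glo Plus.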

Test [6] has as its target phosphoglycerate mutase (Leishmania major) (UniProt Q4Q090). The experiment in a line: qHTS Validation Assay to Find Inhibitors of Phosphoglycerate Mutase (AID 504548). Further: series mostly up to about 58 µM. Particulars: Potency: inhibition qHTS. In short, it runs like this: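 Lm PGAM at 1.25 nM final with substrate in 100 mM TEA pH 7.6, 5 mM MgCl2, 0.01% Tween-20; 45 min at room temperature. Kinase-GloPlus added, 10 min, end-point luminescence read.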

The target in test [7] is Ubiquitin carboxyl-terminal hydrolase 1 (Homo sapiens) (UniProt O94782). The experiment in a line: Inhibitors of USP1/UAF1: Pilot qHTS (AID 504865). Further: nearly all actives have a fitted effect of over 35% in size. Further: potency means the concentration at half of the fitted maximal effect. In short, it runs like this:
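In 50mM HEPES pH 7.8 containing 0.5mM EDTA, 1mM TCEP, 0.1 mg/ml BSA and 0.01% Tween-20, 1nM USP1/UAF1 is exposed to compound for 15 min, then Ub-Rho (150nM final) is added and fluorescence is read over time.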

A short description of test [8]: qHTS for Inhibitors of ATXN expression: Validation (AID 588378). Further: nearly all actives have a fitted effect of over 75% in size. Further: potency means the concentration at half of the fitted maximal effect. In short, it runs like this: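 Compounds were pinned onto attached HEK293 cells carrying an ATXN2-firefly luciferase construct and incubated 24 hrs at 37 degrees C. Each well then received a fluorescent viability reagent followed by luciferase substrate for end-point luminescence.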
Test [9] addresses DNA dC->dU-editing enzyme APOBEC-3G (Homo sapiens) (UniProt Q9HC16). The experiment in a line: qHTS for inhibitors of Vif-A3G interactions: Validation (AID 588379). Summed up: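 Yellow fluorescence (Ex 488, Em 500-530) of Vif-coexpressing HeLa A3G-eYFP cells, scanned by Acumen cytometer, reports blocked A3G degradation. Cells plated at 700/well overnight at 37 deg C before compound addition, then a further overnight compound incubation at 37 deg C.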

Test [10] in a line: qHTS for Inhibitors of ATXN expression: Validation of Cytotoxic Assay (AID 588349). Further: potency means the concentration at half of the fitted maximal effect. In short, it runs like this: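 Titrated compounds are added to cultured HEK293 cells, which are then held at 37 degrees C for 72 hr; loss of intracellular ATP, measured with CellTiter Glo, indicates toxicity.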

“And” between values parts separate entries of the source, which are not always exact repeats. Equal entries are not always repeated. Inconclusive results are not listed. The source made the active and inactive calls. Unless noted, the call rests on the fitted dose curve; in most records, active means well fitted curve in the direction sought with a large enough effect; inconclusive means small, poorly fitted or top-dose-only effect, or another doubt; inactive means no such curve, though single readings can be large; an effect the other way counts as inactive or inconclusive.

Sequence of DNA dC->dU-editing enzyme APOBEC-3G (Homo sapiens) (Q9HC16 whole entry, looked up): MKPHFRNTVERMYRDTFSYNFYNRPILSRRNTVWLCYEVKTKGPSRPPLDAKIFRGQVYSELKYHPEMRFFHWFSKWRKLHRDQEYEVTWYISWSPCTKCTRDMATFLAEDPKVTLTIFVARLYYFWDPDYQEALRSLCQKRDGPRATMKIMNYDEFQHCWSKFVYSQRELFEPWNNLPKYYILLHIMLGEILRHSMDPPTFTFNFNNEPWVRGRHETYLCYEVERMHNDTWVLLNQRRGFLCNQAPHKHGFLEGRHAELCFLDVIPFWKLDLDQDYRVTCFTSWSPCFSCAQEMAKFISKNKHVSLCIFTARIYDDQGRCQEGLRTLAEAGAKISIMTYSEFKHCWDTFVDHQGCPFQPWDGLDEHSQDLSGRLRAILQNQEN
Sequence of Galactokinase (Homo sapiens) (P51570 whole entry, looked up): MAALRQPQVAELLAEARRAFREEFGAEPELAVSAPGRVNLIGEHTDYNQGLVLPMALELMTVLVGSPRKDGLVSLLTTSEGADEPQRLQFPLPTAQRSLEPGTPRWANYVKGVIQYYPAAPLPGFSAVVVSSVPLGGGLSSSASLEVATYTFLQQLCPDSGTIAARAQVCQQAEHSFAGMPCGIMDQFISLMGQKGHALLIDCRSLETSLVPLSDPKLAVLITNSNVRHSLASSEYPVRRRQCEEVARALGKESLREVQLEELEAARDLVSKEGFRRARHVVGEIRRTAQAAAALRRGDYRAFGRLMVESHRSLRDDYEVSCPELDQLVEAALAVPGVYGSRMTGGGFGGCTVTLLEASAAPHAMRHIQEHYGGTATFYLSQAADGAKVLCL
Sequence of phosphoglycerate mutase (Leishmania major) (Q4Q090 1-553): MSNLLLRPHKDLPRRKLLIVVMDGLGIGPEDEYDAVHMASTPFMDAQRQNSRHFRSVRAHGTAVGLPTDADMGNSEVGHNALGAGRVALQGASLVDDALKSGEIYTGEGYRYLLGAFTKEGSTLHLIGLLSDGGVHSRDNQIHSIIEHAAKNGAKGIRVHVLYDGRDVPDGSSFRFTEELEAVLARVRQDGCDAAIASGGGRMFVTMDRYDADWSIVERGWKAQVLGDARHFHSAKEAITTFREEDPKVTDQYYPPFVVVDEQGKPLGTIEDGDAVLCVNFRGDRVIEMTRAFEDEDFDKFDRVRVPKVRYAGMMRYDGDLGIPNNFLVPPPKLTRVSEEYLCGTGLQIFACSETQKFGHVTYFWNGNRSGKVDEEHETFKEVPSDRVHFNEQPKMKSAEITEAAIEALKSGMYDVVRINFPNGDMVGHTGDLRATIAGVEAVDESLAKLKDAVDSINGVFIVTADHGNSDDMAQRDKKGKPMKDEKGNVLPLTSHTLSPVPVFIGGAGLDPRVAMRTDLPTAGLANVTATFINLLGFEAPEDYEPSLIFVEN
Sequence of Ubiquitin carboxyl-terminal hydrolase 1 (Homo sapiens) (O94782 whole entry, looked up): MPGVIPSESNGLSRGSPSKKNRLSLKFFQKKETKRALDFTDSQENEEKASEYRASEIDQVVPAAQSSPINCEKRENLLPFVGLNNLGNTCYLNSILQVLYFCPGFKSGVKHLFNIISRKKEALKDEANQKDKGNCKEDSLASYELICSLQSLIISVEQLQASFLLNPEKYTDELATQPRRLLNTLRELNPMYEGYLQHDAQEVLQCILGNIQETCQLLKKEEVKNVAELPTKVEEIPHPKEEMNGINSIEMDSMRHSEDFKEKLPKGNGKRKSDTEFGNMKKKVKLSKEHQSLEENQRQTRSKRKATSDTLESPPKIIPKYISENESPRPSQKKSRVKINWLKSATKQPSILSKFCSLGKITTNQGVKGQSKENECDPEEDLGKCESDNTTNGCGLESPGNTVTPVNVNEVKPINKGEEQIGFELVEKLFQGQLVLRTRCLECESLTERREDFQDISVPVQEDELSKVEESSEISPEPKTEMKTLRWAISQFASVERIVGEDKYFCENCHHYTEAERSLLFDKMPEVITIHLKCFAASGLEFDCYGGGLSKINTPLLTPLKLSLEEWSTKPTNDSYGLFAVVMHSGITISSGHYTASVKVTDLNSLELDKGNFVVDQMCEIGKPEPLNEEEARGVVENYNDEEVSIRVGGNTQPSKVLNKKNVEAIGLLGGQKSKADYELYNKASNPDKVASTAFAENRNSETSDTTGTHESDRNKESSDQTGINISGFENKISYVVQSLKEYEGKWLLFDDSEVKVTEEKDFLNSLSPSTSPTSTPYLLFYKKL
Sequence of Peptidyl-prolyl cis-trans isomerase NIMA-interacting 1 (Homo sapiens) (Q13526 whole entry, looked up): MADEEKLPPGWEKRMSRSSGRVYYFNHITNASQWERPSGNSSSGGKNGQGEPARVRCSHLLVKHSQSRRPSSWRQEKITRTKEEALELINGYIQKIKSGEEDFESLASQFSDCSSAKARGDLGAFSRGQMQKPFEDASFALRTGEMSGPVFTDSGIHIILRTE
Sequence of Phosphoglycerate kinase, glycosomal (Trypanosoma brucei brucei) (P07378 whole entry, looked up): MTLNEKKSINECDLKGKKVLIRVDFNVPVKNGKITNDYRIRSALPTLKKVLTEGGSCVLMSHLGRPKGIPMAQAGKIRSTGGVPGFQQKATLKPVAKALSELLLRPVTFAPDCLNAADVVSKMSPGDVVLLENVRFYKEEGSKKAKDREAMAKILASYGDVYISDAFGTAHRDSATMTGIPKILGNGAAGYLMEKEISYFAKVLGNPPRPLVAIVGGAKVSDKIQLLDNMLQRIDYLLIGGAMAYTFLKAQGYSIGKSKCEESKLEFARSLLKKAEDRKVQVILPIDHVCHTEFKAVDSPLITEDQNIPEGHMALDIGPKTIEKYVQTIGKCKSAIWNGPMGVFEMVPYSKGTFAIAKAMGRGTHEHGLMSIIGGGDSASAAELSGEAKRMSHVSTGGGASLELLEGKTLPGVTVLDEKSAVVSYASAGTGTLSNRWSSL

For the molecule `Cc1cccc(C(=O)NCN2CCN(c3ccccc3C#N)CC2)c1`, the molecule was classed as inactive in [1]. The Potency entry in test [2], in test [3], in test [4], in test [5], in test [6] and in test [7] was “inactive” throughout. Also, the Potency result in test [8] and in test [9] was “inactive” each time.

For `C=CCN1CCc2cc(O)c(O)cc2C(c2ccccc2)C1` (stereo unspecified), in test [1], the molecule was called inactive. Moreover, the Potency entry in [2], in [3], in test [4], in test [6] and in test [7] was “inactive” throughout.

In the case of `CCCn1c(=O)c2[nH]c(-c3ccc(S(=O)(=O)O)cc3)nc2n(CCC)c1=O`, the outcome in test [1] was inactive. The Potency result in test [2], in test [3], in [4], in [5], in test [6] and in test [10] was “inactive” throughout. Besides, the Potency result in test [8] was “inactive”.

As for `CCN1C(=O)C=CC1=O`, the molecule was called inactive in test [1]. For the same molecule, the Potency result in test [2], in [3], in test [4], in [5], in [6] and in test [7] was “inactive” throughout. Also, the Potency result in test [8] is “inactive”.

Take `N[C@@H](Cc1c[nH]c2ccccc12)C(=O)O`: in test [1], the molecule was classed as inactive. Moreover, the Potency entry in test [2], in [3], in test [4], in [5], in [6] and in test [7] was “inactive” throughout. Moreover, in test [8], the Potency entry was “inactive”.

For the molecule `Cn1c(=O)c2[nH]c(-c3ccc(S(=O)(=O)O)cc3)nc2n(C)c1=O`, the call in test [1] was inactive. The Potency entry in test [2], in test [3], in test [4], in test [5], in test [6] and in [10] was “inactive” in each case. Also, the Potency result in test [8] was “inactive”.

Turning to `CCCCOc1cc(CC2CNC(=O)N2)ccc1OC` (stereo unspecified), the molecule was called inactive in [1]. Also, the Potency entry in test [2], in test [3], in [4], in test [5], in [6] and in [7] was “inactive” in each case. In addition, the Potency entry in [8] was “inactive”.

On to `CC(C)(C)c1cc(/C=C(\C#N)C(N)=S)cc(C(C)(C)C)c1O`, for which the outcome in test [1] was inactive. The Potency entry in [2], in [3], in test [5] and in [6] was “inactive” in each case.

`Cc1nc(N=Nc2cc(S(=O)(=O)O)c3cc([N+](=O)[O-])cc(S(=O)(=O)O)c3c2)c(COP(=O)(O)O)c(C=O)c1O`: in test [1], the outcome was inactive. In addition, the Potency entry in test [2], in test [3], in test [5], in test [6], in [10] and in test [8] was “inactive” throughout. Also, the Potency result in [9] is “inactive”. In addition, the Potency in test [7] is 50.1 µM (active) and 39.8 µM (active).

For the molecule `O=C(N[C@@H](Cc1ccccc1)C(=O)CCl)OCc1ccccc1`, the call in test [1] was inactive. Further, the Potency result in test [2], in test [3], in test [4] and in [6] was “inactive” each time. The Potency in test [7] is 28.2 µM (active); in [10] it was 3.55 µM (active); in [8], 3.98 µM (active).

`CO/N=C(\C(=O)N[C@@H]1C(=O)N2C(C(=O)O)=C(CSc3nc(=O)c(O)nn3C)CSC12)c1csc(N)n1` (stereo partly specified): in [1], the molecule was called inactive. The Potency result in test [2], in [3], in test [5], in test [6], in test [7] and in test [10] was “inactive” throughout. The Potency result in test [8] is “inactive”.

Consider `CC(=O)NNC(=O)N1Cc2ccccc2Oc2ccc(Cl)cc21`, for which the molecule was classed as inactive in test [1]. Besides, the Potency entry in test [2], in test [3], in [4], in test [6], in [7] and in test [10] was “inactive” throughout. In addition, the Potency entry in [8] and in test [9] was “inactive” in each case.

For `C=CCn1c(=O)c2c(nc(-c3ccc(S(=O)(=O)O)cc3)n2C)n(C)c1=O`, the molecule was called inactive in [1]. Besides, the Potency entry in [2], in test [3], in test [5], in test [6], in test [7] and in [8] was “inactive” in each case.

Take `N[C@@H](CCC(=O)N[C@H](CSN=O)C(=O)NCC(=O)O)C(=O)O`: the molecule was classed as inactive in test [1]. For the same molecule, the Potency entry in [2], in [3], in test [4], in test [6], in test [7] and in [10] was “inactive” throughout. Further, the Potency result in test [8] was “inactive”.

For `CN1CCCC1CCOC(C)(c1ccccc1)c1ccc(Cl)cc1` (stereo unspecified), the result in test [1] was inactive. The Potency result in [2], in test [3], in test [4], in [6] and in [7] was “inactive” each time. In [8], the Potency was 12.6 µM (active).

Take `CSC(N)=NCCC[C@H](N)C(=O)O`: the outcome in [1] was inactive. For the same molecule, the Potency result in test [2], in test [3], in [4], in [7], in test [10] and in test [8] was “inactive” each time.

Regarding `CCCCS(=N)(=O)CC[C@H](N)C(=O)O` (stereo partly specified), in [1], the molecule was classed as inactive. The Potency result in test [2], in test [3], in [4], in test [6], in test [7] and in test [8] was “inactive” in each case.

In the case of `O=C(O)Cc1ccc(O)c(O)c1`, the molecule was classed as inactive in test [1]. Besides, the Potency result in test [2], in test [3], in [4], in [6], in test [7] and in test [8] was “inactive” in each case.

For `CC(N)(Cc1ccc(O)cc1)C(=O)O` (stereo unspecified), the call in test [1] was inactive. Moreover, the Potency entry in test [2], in test [3], in test [5], in test [6], in test [7] and in test [10] was “inactive” each time. Also, the Potency result in test [8] is “inactive”.

Take `COC1(C2=NCCN2)COc2ccccc2O1` (stereo unspecified): the result in test [1] was inactive. For the same molecule, the Potency result in test [2], in test [3], in test [4], in test [6], in test [7] and in test [8] was “inactive” each time.

Consider `O=c1ccc2c(OCCCCc3ccccc3)c3ccoc3cc2o1`, for which, in test [1], the molecule was called inactive. Besides, the Potency result in test [2], in test [3], in [4], in test [6], in [7] and in [10] was “inactive” each time. Besides, the Potency result in test [8] is “inactive”.

For `Cc1cccc(C2CN(C)CCc3c2cc(O)c(O)c3Cl)c1` (stereo unspecified), the molecule was called inactive in test [1]. Also, the Potency result in test [2], in [3], in test [5], in test [6] and in test [7] was “inactive” in each case.

Regarding `CC(N)(Cc1ccc(O)c(O)c1)C(=O)O` (stereo unspecified), the outcome in test [1] was inactive. The Potency result in test [2], in test [3], in [4], in [7] and in test [8] was “inactive” in each case.

With `CCCCCC[C@@H]([C@@H](C)O)n1cnc2c(N)ncnc21`, the call in test [1] was inactive. Further, the Potency result in [2], in test [3], in test [5], in [6], in test [7] and in test [10] was “inactive” in each case. Also, the Potency result in [8] and in test [9] was “inactive” throughout.

For the molecule `CCSC(=N)N`, the call in test [1] was inactive. Besides, the Potency result in test [2], in test [3], in test [4], in test [6], in test [7] and in [10] was “inactive” each time. For the same molecule, the Potency entry in [8] and in test [9] was “inactive” throughout.

With `O=C(O)C1CN(CCCP(=O)(O)O)CCN1` (stereo unspecified), the molecule was classed as inactive in test [1]. Further, the Potency result in test [2], in test [3], in [5], in [6], in test [7] and in test [10] was “inactive” throughout. Further, the Potency entry in test [8] is “inactive”.

`CC(=O)/C(C)=N/O`: the call in test [1] was inactive. Moreover, the Potency entry in test [2], in [3], in [5], in test [6], in test [7] and in test [10] was “inactive” in each case. Further, the Potency result in test [8] was “inactive”.
